# PubChem BioAssay
# Activity calls are given as the source filed them. Unless noted, no rule for the calls is given here.
# What was measured:
# [1] = compounds binding Alexa647 anti-His antibody – biochemical, small-molecule microarray, 635 nm fluorescence, artefact control for SMM control protein annotation, primary screen (AID 1128); settings: higher = more signal;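 also: score merges feature fluorescence with signal-to-noise for each printed compound spot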
# [2] = system: Human papillomavirus type 1a E7 protein (residues 1-88); assay: HPV1a E7 small-molecule binders, primary screen, biochemical, small-molecule microarray, residues 1-88, 635 nm (AID 1129); settings: small-molecule microarray binding, fluorescence 635 nm; higher = more signal
# [3] = molecular target: Focal adhesion kinase 1 (Homo sapiens) (UniProt Q05397); assay: PTK2 protein binding on printed compound slides – biochemical, small-molecule microarray, 635/667 nm fluorescence, BSA, DTT, primary screen (AID 1130); settings: 635 nm fluorescence, higher = more signal;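 also: composite of spot emission at 667 nm and signal to noise over triplicate slides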
# Sequence of Focal adhesion kinase 1 (Homo sapiens) (Q05397 whole entry, looked up): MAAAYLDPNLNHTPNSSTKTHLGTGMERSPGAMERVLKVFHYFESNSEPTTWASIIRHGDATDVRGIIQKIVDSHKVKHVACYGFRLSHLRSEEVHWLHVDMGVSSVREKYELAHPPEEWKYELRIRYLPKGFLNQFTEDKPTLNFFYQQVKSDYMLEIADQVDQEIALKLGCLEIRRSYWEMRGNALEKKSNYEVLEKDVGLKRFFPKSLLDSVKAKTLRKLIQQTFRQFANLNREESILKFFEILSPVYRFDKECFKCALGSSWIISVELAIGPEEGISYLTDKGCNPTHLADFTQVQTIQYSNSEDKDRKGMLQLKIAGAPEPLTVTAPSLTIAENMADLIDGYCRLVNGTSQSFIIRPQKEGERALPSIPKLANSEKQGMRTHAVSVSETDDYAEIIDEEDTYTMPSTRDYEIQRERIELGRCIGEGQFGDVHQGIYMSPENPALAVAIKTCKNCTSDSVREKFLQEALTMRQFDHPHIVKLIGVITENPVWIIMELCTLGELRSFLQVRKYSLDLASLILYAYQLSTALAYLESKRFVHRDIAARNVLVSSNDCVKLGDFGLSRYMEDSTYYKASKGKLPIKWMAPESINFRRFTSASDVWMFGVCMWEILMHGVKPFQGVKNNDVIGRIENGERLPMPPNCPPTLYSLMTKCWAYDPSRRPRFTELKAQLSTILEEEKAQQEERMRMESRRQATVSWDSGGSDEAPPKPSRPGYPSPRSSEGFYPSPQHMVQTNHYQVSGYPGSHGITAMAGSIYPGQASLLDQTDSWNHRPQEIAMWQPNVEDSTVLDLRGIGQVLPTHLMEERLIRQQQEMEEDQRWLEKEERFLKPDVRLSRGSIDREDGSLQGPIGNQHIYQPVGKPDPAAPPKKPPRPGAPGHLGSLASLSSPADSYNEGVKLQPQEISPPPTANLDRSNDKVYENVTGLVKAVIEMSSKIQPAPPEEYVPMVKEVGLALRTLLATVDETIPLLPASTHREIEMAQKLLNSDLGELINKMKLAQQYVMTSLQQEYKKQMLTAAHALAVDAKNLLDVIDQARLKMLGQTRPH
# [4] = system: Fibrinogen (Alexa647-labelled); assay: Alexa647-fibrinogen binding to printed small molecules – biochemical, small-molecule microarray, 635/667 nm fluorescence, artefact control for SMM control-protein annotation, profiling panel (AID 1131); settings: fibrinogen-A647 binding fluorescence, higher = more signal;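 also: z-score merges 667 nm fluorescence with per-spot signal-to-noise over triplicate slides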
# [5] = molecular target: Follistatin (Homo sapiens) (UniProt P19883); assay: FST protein binding to printed compounds – biochemical, small-molecule microarray, 635/667 nm fluorescence, primary screen (AID 1132); settings: 635 nm fluorescence, higher = more signal
# Sequence of Follistatin (Homo sapiens) (P19883 whole entry, looked up): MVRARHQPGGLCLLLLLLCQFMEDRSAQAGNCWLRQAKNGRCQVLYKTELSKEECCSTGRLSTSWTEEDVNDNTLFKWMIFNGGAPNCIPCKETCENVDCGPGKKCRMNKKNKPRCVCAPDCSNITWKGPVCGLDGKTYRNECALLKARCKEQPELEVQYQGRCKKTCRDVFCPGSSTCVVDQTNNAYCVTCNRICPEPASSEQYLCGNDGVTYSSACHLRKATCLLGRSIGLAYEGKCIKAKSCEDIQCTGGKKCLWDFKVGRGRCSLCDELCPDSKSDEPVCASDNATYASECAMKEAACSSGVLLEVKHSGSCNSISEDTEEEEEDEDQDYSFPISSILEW
# [6] = molecular target: Fibroblast growth factor 2 (Homo sapiens) (UniProt P09038); assay: basic fibroblast growth factor binding to printed compounds – biochemical, small-molecule microarray, 635/667 nm fluorescence, primary screen (AID 1133); settings: FGF2, fluorescence 635/667, higher = more signal
# Sequence of Fibroblast growth factor 2 (Homo sapiens) (P09038 whole entry, looked up): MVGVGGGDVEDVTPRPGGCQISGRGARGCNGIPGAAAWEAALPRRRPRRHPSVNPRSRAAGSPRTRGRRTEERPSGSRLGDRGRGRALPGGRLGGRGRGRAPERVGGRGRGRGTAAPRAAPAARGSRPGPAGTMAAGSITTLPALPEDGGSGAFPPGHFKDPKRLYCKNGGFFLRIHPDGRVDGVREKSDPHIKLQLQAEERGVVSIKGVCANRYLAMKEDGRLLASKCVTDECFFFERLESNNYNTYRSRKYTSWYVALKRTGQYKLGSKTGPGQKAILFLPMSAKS
# [7] = JC-1 mitochondrial potential readout, lung cancer cells – cell-based, A549, JC-1 fluorescence, basal, 24 h, 100 nL, profiling panel (AID 1138); settings: higher = more signal;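 also: A549 lung adenocarcinoma cells under basal conditions with no added stimulus; test concentration not given here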
# Lefty1 = Lefty1 protein binding to printed compounds – biochemical, small-molecule microarray, 635/667 nm fluorescence, primary screen (AID 1139); settings: fluorescence 635/667, higher = more signal
# [8] = system: wheat germ agglutinin (Triticum aestivum), Alexa647-labelled; assay: Alexa647-WGA lectin binding to printed small molecules – biochemical, small-molecule microarray, 635/667 nm fluorescence, artefact control for SMM control-protein annotation, profiling panel (AID 1140); settings: WGA-A647 binding, 635 nm fluorescence, higher = more signal;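 also: score merges 667 nm feature emission with signal to noise over triplicate slides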
# [9] = molecular target: Luciferin 4-monooxygenase (Photinus pyralis) (UniProt P08659); assay: inhibition of purified Photinus pyralis luciferase – biochemical, luminescence, purified enzyme, 2006 set, primary screen (AID 1141); settings: purified firefly luciferase, SteadyGlo luminescence, 30 min; higher = more signal, called active from +8 up or from −8 down;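 also: cell-free assay with purified firefly luciferase at 100 ng per well in PBS; test concentration not given here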
# Sequence of Luciferin 4-monooxygenase (Photinus pyralis) (P08659 whole entry, looked up): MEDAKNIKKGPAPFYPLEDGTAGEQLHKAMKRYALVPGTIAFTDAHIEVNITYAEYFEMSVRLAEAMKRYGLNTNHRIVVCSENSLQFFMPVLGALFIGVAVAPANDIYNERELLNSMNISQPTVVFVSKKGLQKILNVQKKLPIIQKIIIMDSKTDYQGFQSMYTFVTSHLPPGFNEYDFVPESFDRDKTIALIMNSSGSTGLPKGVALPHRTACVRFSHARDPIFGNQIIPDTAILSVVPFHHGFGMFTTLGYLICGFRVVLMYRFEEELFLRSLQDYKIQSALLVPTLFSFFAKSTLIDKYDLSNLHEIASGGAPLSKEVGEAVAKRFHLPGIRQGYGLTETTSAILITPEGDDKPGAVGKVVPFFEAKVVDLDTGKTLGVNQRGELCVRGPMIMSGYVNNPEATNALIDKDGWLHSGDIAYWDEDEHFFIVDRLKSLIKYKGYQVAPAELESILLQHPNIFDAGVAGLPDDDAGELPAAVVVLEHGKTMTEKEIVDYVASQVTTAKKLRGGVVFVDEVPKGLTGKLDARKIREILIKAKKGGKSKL
# [10] = system: Wnt5a (protein binding on small-molecule microarray); assay: small molecules binding Wnt5a protein – biophysical, small-molecule microarray, 635/667 nm fluorescence, primary screen (AID 1142); settings: 635 nm fluorescence, higher = more signal;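 also: fluorescence read at 667 nm with signal to noise per printed feature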
# [11] = ATP-based viability of Huh7 replicon cells – cell-based, CellTiter-Glo luminescence, basal, 48 h, cytotoxicity control for HCV replication inhibitor project, primary screen (AID 1143); settings: higher = more signal, called active from +8 up or from −8 down;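 also: Huh7 hepatoma cells carrying a hepatitis C replication reporter with no stimulus; test concentration not given here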
# [12] = Pseudomonas biofilm growth suppression – PAO1 strain, BacTiter-Glo luminescence, LB-PBS, primary screen (AID 1144); settings: P. aeruginosa PAO1 biofilm, 12 h, higher = more signal
# [13] = basal CRE-LacZ reporter activity in PC12 – cell-based, unstimulated, primary screen (AID 1145); settings: no forskolin, luminescence, 4.5 h, higher = more signal, called active from +8 up or from −8 down
# [14] = forskolin-driven CRE-LacZ activity in PC12 – cell-based, CRE-LacZ reporter, forskolin-stimulated, primary screen (AID 1146); settings: luminescence, 4.5 h, higher = more signal, called active from +8 up or from −8 down;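 also: PC12 cells with 6xCRE LacZ reporter stimulated by forskolin 10 µM; beta-galactosidase reporter signal reflecting CREB driven transcription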
# [15] = molecular target: Streptavidin (Streptomyces avidinii) (UniProt P22629); assay: compounds binding control protein streptavidin – biophysical, small-molecule microarray, 635/667 nm fluorescence, artefact control for SMM compound annotation, primary screen (AID 1147); settings: higher = more signal;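 also: signal reflects streptavidin binding to arrayed compounds as a control protein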
# Sequence of Streptavidin (Streptomyces avidinii) (P22629 whole entry, looked up): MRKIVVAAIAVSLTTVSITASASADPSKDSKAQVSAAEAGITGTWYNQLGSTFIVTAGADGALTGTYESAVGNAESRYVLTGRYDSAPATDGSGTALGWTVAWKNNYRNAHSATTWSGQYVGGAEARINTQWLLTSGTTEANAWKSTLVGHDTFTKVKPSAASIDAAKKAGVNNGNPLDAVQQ
# [16] = probe aInhba binding on compound microarray – biochemical, small-molecule microarray, 635/667 nm fluorescence, primary screen (AID 1148); settings: higher = more signal;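 also: score merges 667nm spot fluorescence with signal-to-noise for antibody binding to printed compounds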
# Torsin-1A (Homo sapiens) [17] = molecular target: Torsin-1A (Homo sapiens) (UniProt O14656); assay: TOR1A wild-type binding on microarray – cell lysate, small-molecule microarray, lysate, 635/667 nm, primary screen (AID 1149); settings: COS7 hTOR1A-WT lysate, 635 nm fluorescence, higher = more signal
# Sequence of Torsin-1A (Homo sapiens) (O14656 whole entry, looked up): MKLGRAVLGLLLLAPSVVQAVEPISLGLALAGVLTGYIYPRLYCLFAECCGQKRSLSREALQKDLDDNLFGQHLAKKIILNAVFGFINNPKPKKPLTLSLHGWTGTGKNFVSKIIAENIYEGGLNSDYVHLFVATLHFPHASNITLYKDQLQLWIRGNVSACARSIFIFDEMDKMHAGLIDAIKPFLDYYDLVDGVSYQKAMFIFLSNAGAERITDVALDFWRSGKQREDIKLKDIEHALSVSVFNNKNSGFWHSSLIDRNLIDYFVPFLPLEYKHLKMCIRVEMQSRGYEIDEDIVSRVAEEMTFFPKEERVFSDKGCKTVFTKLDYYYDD
# Torsin-1A (Homo sapiens) [18] = molecular target: Torsin-1A (Homo sapiens) (UniProt O14656); assay: torsin A mutant lysate binding on microarrays – cell lysate, small-molecule microarray, COS7 lysate, 635/667 nm fluorescence, primary screen (AID 1150); settings: COS7 hTOR1A mutant lysate, 635 nm fluorescence, higher = more signal;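 also: score pools 667 nm emission and signal to noise measuring lysate protein binding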
# [19] = system: Sonic hedgehog protein (Shh); assay: Sonic hedgehog microarray binding compounds – biochemical, small-molecule microarray, 635/667 nm fluorescence, primary screen (AID 1151); settings: 635 nm fluorescence, higher = more signal;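 also: Shh protein binding to compounds spotted on small-molecule microarray slides; score combines spot fluorescence intensity with signal-to-noise across triplicate slides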
Compound,composite z-score [1],composite z-score [2],composite z-score [3],composite z-score [4],composite z-score [5],composite z-score [6],z-score [7],composite z-score (Lefty1),composite z-score [8],z-score [9],composite z-score [10],z-score [11],z-score [12],z-score [13],z-score [14],composite z-score [15],composite z-score [16],composite z-score (Torsin-1A (Homo sapiens) [17]),composite z-score (Torsin-1A (Homo sapiens) [18]),composite z-score [19]
COC(=O)[C@@]1(Cc2ccc(F)cc2)[C@H]2c3cc(C(=O)N(C)C)n(Cc4ccc(C)c(F)c4F)c3C[C@H]2CN1C(=O)c1ccccc1,2.08,0.864,0.454,0.743,0.0662,-0.769,1.33,-0.413,0.854,0.0883 (inactive),0.152,-1.47 (inactive),0.563 (inactive),0.0041 (inactive),0.204 (inactive),0.993,0.651,0.123,0.432,-0.553
Cc1ccccc1C(O)C1C=CC2C(=O)N(C)C(=O)C2N1Nc1ccc([N+](=O)[O-])cc1[N+](=O)[O-] (stereo not given),0.509,1.27,0.646,1.02,0.674,-0.38,0.668,-0.167,0.913,0.147 (inactive),0.483,-0.157 (inactive),0.262 (inactive),0.443 (inactive),0.57 (inactive),1.04,0.138,-0.0091,0.94,-0.457
C=CC[C@@]1(C(=O)NCCN2CCOCC2)N=C(c2ccc(OCCCO)cc2)O[C@@H]1c1ccccc1,0.432,1.24,0.49,0.755,1.46,1.73,-0.185,1.55,0.978,-0.43 (inactive),1.32,-0.914 (inactive),-0.299 (inactive),0.54 (inactive),-0.0392 (inactive),0.803,0.328,1.24,0.94,2.1
COc1ccccc1CN1C(=O)c2ccccc2[C@@H](C(=O)NCC(C)C)[C@@H]1c1ccc(CO)cc1,0.366,1.18,0.088,0.707,1.23,1.56,0.163,-0.632,0.342,-0.836 (inactive),0.572,-0.922 (inactive),0.34 (inactive),-0.258 (inactive),-0.992 (inactive),-0.378,-0.145,-0.114,0.526,0.0072
COCCCNC(=O)[C@]1(CCS(=O)(=O)c2ccccc2)N=C(c2ccc(OCCCO)cc2)O[C@@H]1c1ccccc1,1.85,1.27,1.57,0.997,0.892,1.36,1.3,0.136,0.455,-1.45 (inactive),0.118,-1.63 (inactive),-0.812 (inactive),0.638 (inactive),-1.33 (inactive),1.43,0.371,0.972,1.33,0.306
CCCN1C(=O)[C@@]2(Cc3ccccc3)N=C(c3ccc(OCCCO)cc3)O[C@H]2c2ccccc21,0.856,1.08,0.86,0.753,1.42,1.73,0.686,0.757,0.445,-4.05 (inactive),0.421,-5.03 (inactive),-0.657 (inactive),1.61 (inactive),-0.979 (inactive),-0.0407,0.215,1.06,0.884,1.72
CO[C@H]1O[C@H](CO)[C@@H](OC(=O)c2ccc(Br)cc2)[C@@H]2OC(=O)[C@H](Cc3cccc(Br)c3)C/C=C/C[C@@H](Cc3cccc(Br)c3)C(=O)O[C@@H]12,1.58,1.05,0.214,0.647,1.02,0.897,1.02,0.442,0.31,0.0021 (inactive),0.422,-1.62 (inactive),-0.0682 (inactive),0.212 (inactive),0.122 (inactive),0.578,-0.0695,-0.103,0.442,0.707
OCCCC1=CC(c2cccs2)N(Cc2cccc(OC(F)(F)F)c2)CC1 (stereo not given),0.357,-0.138,0.316,-1.42,-0.17,-0.546,0.593,0.226,0.771,-0.605 (inactive),-0.335,-1.06 (inactive),0.839 (inactive),0.593 (inactive),-0.368 (inactive),-0.889,-0.179,0.331,-0.632,0.243
COC(=O)[C@@]1(Cc2ccc(OC)cc2)[C@H]2c3cc(C(=O)N(C)C)n(CCF)c3C[C@H]2CN1C(=O)c1ccccc1,1.9,1.25,0.842,1.01,0.887,0.127,0.486,-0.698,1.32,0.948 (inactive),0.17,-2.15 (inactive),0.475 (inactive),1.35 (inactive),-0.715 (inactive),2.2,0.515,0.3,0.541,-0.379
COCCOC(=O)N1C(=O)[C@@]2(c3cc(C#CCNC(N)=O)ccc31)[C@H](C(N)=O)[C@H]1C(=O)O[C@H](c3ccccc3)[C@H](c3ccccc3)N1[C@@H]2c1ccc(OCCO)cc1,-0.224,1.03,0.199,0.609,1.48,1.26,-2.25,1.46,0.121,-1.8 (inactive),0.601,0.166 (inactive),0.404 (inactive),0.631 (inactive),-0.0727 (inactive),0.668,0.0219,0.532,1.26,1.63
O=C1NC(=O)C2C1C=CC(C(O)CCc1ccccc1)N2Nc1ccccn1 (stereo not given),-0.0572,0.495,0.318,0.415,0.269,-0.157,0.681,-0.139,0.589,-1.13 (inactive),0.149,-0.466 (inactive),-0.922 (inactive),0.433 (inactive),-0.382 (inactive),0.179,-0.0849,0.0825,0.486,0.0046
